{"source": "the supplement of paper PMC10981050", "note": "Counter-ions that a name gives are not always drawn."}
{"system": "OCI-AML2", "experiment": "cell viability relative to vehicle control; higher = less cytotoxic", "conditions": "10 µM; SRSF2 genotype: P95H/wt", "outline": "(§1)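 CRISPR-edited SRSF2 P95 mutant and isogenic wild-type clones of four leukaemia lines were screened against Selleck bioactive, kinase and epigenetic probe libraries, with identity-inconsistent compounds removed. Compounds were acoustically dispensed into 384-well plates at a single 10 µM dose, with 2000 cells in 50 µL medium per well. After 48 h, supernatant was removed and CellTiter-Glo luminescence was read. Viability was expressed as percent of the on-plate DMSO vehicle control, analysed in Genedata Screener.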", "units": {"cell viability": "%"}}
{"smiles": "CN1CCN2c3ncccc3Cc3ccccc3C2C1", "note": "(centres undefined) [Mirtazapine (Remeron, Avanza)]", "cell viability": 95.9}
{"smiles": "NCCCCCN", "note": "[Cadaverine]", "cell viability": 97.1}
{"smiles": "CCN1CCN(Cc2ccc(C(=O)Nc3ccc(C)c(Oc4ccc5c(c4)CC(=O)N5)c3)cc2C(F)(F)F)CC1", "cell viability": 45}
{"smiles": "O=C(O)c1cc(C(=O)O)c2c(n1)C(=O)C(=O)c1cc(C(=O)O)[nH]c1-2", "note": "[Pyrroloquinoline Quinone Disodium Salt]", "cell viability": 106}
{"smiles": "CC(C)C(=O)Nc1ccc([N+](=O)[O-])c(C(F)(F)F)c1", "note": "[Flutamide (Eulexin)]", "cell viability": 90.5}
{"smiles": "O=C(Cc1ccccc1)Nc1nnc(CCSCCc2nnc(NC(=O)Cc3ccccc3)s2)s1", "cell viability": 68.5}
{"smiles": "CCn1nc(C2CCN(C(=O)CCO)CC2)nc1-c1cnc(N)c(-c2nnc(C(C)(C)C)o2)n1", "cell viability": 21.3}
{"smiles": "OC[C@H]1O[C@@H](Oc2cc(O)cc(/C=C/c3ccc(O[C@@H]4O[C@H](CO)[C@@H](O)[C@H](O)[C@H]4O)cc3O)c2)[C@H](O)[C@@H](O)[C@@H]1O", "note": "[Mulberroside A]", "cell viability": 97.1}
{"smiles": "O=C(C[S+]([O-])Cc1ccco1)NC/C=C\\COc1cc(CN2CCCCC2)ccn1", "note": "(centres undefined) [Lafutidine]", "cell viability": 105}
{"smiles": "Cn1cc(CNCC2CCN(c3ncc(C(=O)NO)cn3)CC2)c2ccccc21", "cell viability": 1.8}
{"smiles": "NC(=O)c1ccc(I)c([N+](=O)[O-])c1", "note": "[Iniparib (BSI-201)]", "cell viability": 127}
{"smiles": "COc1cc(C=O)ccc1OC(C)=O", "note": "[Acetylvanillin]", "cell viability": 98.4}
{"smiles": "C=CS(=O)(=O)NC1CCN(C(=O)CNc2cc(I)c(Cl)cc2OC)CC1", "note": "[K-Ras(G12C) inhibitor 9]", "cell viability": 22.1}
{"smiles": "CN1CCN(C(=O)c2cc3cc(Cl)ccc3[nH]2)CC1", "cell viability": 109}
{"smiles": "OC[C@H]1O[C@H](OC[C@H]2O[C@H](O[C@]3(CO)O[C@H](CO)[C@@H](O)[C@@H]3O)[C@H](O)[C@@H](O)[C@@H]2O)[C@H](O)[C@@H](O)[C@H]1O", "note": "[Raffinose]", "cell viability": 94.5}
{"smiles": "Cc1cc(C)nc(O)n1.O=C(Nc1ccc([N+](=O)[O-])cc1)Nc1ccc([N+](=O)[O-])cc1", "note": "[Nicarbazin]", "cell viability": 120}
{"smiles": "O=c1cc(-c2ccc(O)c(O)c2)oc2cc(O)c([C@@H]3O[C@H](CO)[C@@H](O)[C@H](O)[C@H]3O)c(O)c12", "note": "[Homoorientin]", "cell viability": 86.7}
{"smiles": "Clc1ccc(C(Cn2ccnc2)OCc2ccc(Sc3ccccc3)cc2)c(Cl)c1", "note": "(centres undefined) [Fenticonazole nitrate]", "cell viability": 63.3}
{"smiles": "O=c1cc(N2CCOCC2)oc2c(-c3ccc4c(c3)OCCO4)csc12", "cell viability": 3.38}
{"system": "OCI-AML2", "experiment": "cell viability relative to vehicle control; higher = less cytotoxic", "conditions": "10 µM; SRSF2 genotype: wt/wt", "outline": "as §1", "units": {"cell viability": "%"}}
{"smiles": "O=c1cc(N2CCOCC2)oc2c(-c3ccccc3)cccc12", "cell viability": 49.4}
{"smiles": "C[C@@H]1C(=O)O[C@H](C)[C@H]1C[C@@H](O)[C@](C)(O)[C@H]1CC[C@@]2(O)C3=CC(=O)[C@@H]4C[C@@H](O)[C@@H](O)C[C@]4(C)[C@H]3CC[C@]12C", "note": "[Cyasterone]", "cell viability": 98.2}
{"smiles": "CSCC[C@H](NC(=O)[C@H](CC(C)C)NC(=O)[C@H](Cc1c[nH]c2ccccc12)NC(=O)[C@H](CCC(N)=O)NC(=O)[C@@H](NC(=O)[C@H](Cc1ccccc1)NC(=O)[C@H](CC(=O)O)NC(=O)[C@H](CCC(N)=O)NC(=O)[C@H](C)NC(=O)[C@H](CCCNC(=N)N)NC(=O)[C@H](CCCNC(=N)N)NC(=O)[C@H](CO)NC(=O)[C@H](CC(=O)O)NC(=O)[C@H](CC(C)C)NC(=O)[C@H](Cc1ccc(O)cc1)NC(=O)[C@H](CCCCN)NC(=O)[C@H](CO)NC(=O)[C@H](Cc1ccc(O)cc1)NC(=O)[C@H](CC(=O)O)NC(=O)[C@H](CO)NC(=O)[C@@H](NC(=O)[C@H](Cc1ccccc1)NC(=O)[C@@H](NC(=O)CNC(=O)[C@H](CCC(N)=O)NC(=O)[C@H](CO)NC(=O)[C@@H](N)Cc1cnc[nH]1)[C@@H](C)O)[C@@H](C)O)C(C)C)C(=O)N[C@@H](CC(N)=O)C(=O)N[C@H](C(=O)O)[C@@H](C)O", "note": "[Glucagon HCl]", "cell viability": 109}
{"smiles": "CCc1ccc(Cc2ccc3c(c2)[C@]2(OC3)O[C@H](CO)[C@@H](O)[C@H](O)[C@H]2O)cc1", "note": "[Tofogliflozin(CSG 452)]", "cell viability": 85.6}
{"smiles": "CCCCC(C)(O)C/C=C/[C@H]1[C@H](O)CC(=O)[C@@H]1CCCCCCC(=O)OC", "note": "(mixture of isomers) [Misoprostol]", "cell viability": 84}
{"smiles": "O=C(Nc1ccc(Br)cc1)c1ccc(Br)c(S(=O)(=O)NCc2ccccc2)c1", "cell viability": 76}
{"smiles": "CC[C@H]1OC(=O)[C@H](C)[C@@H](O[C@H]2C[C@@](C)(OC)[C@@H](O)[C@H](C)O2)[C@H](C)[C@@H](O[C@@H]2O[C@H](C)C[C@H](N(C)C)[C@H]2O)[C@](C)(O)C[C@@H](C)/C(=N\\OCOCCOC)[C@H](C)[C@@H](O)[C@]1(C)O", "note": "[Roxithromycin (Roxl-150)]", "cell viability": 105}
{"smiles": "C=C1CC[C@H](O)C/C1=C/C=C1\\CCC[C@]2(C)[C@@H]([C@H](C)/C=C/[C@H](C)C(C)C)CC[C@@H]12", "note": "[Vitamin D2 (Ergocalciferol)]", "cell viability": 98.3}
{"smiles": "O=C(c1ccc(C(=O)N2CCC(N3CCCC3)CC2)c(Nc2ccccc2)c1)N1CCC(N2CCCC2)CC1", "cell viability": 89.4}
{"smiles": "OCc1ccc(-c2ccc(-c3ccc(CO)s3)o2)s1", "cell viability": 18.3}
{"smiles": "CCNC(=O)c1noc(-c2cc(C(C)C)c(O)cc2O)c1-c1ccc(CN2CCOCC2)cc1", "note": "[Luminespib (AUY-922, NVP-AUY922)]", "cell viability": 20.7}
{"smiles": "O=C(c1ccc(Cl)cc1)N(Cc1ccccc1)C1CCCCC1", "cell viability": 81.8}
{"smiles": "COc1ccc2c3c1O[C@H]1C[C@@H](O)C=C[C@@]31CCN(C)C2", "note": "[Galanthamine]", "cell viability": 95}
{"smiles": "CN1CCN(c2ccc3nc(-c4c(N)c5c(F)cccc5[nH]c4=O)[nH]c3c2)CC1", "note": "[Dovitinib (TKI-258, CHIR-258)]", "cell viability": 6.09}
{"smiles": "COc1cc2nc(N3CCN(C(=O)C4CCCO4)CC3)nc(N)c2cc1OC", "note": "(centres undefined) [Terazosin HCl Dihydrate]", "cell viability": 103}
{"smiles": "CC[C@H](Nc1ncnc2[nH]cnc12)c1oc2ccccc2c(=O)c1-c1cccc(F)c1", "note": "[Tenalisib (RP6530)]", "cell viability": 87.5}
{"smiles": "O=C(c1ccccc1)C(O)O", "note": "[Phenylglyoxal hydrate]", "cell viability": 100}
{"smiles": "O=c1c(O)c(-c2ccc(O)c(O)c2)oc2cc(O)cc(O)c12", "note": "[Quercetin (Sophoretin)]", "cell viability": 81.5}
{"smiles": "CO[C@H]1/C=C/O[C@@]2(C)Oc3c(C)c(O)c4c(O)c(c5c(nc6cc(C)ccn65)c4c3C2=O)NC(=O)/C(C)=C\\C=C\\[C@H](C)[C@H](O)[C@@H](C)[C@@H](O)[C@@H](C)[C@H](OC(C)=O)[C@@H]1C", "note": "[Rifaximin (Xifaxan)]", "cell viability": 98.7}
{"smiles": "CC[C@@]1(O)C(=O)OCc2c1cc1n(c2=O)Cc2cc3c(CN(C)C)c(O)ccc3nc2-1", "note": "[Topotecan]", "cell viability": 7.65}
{"smiles": "C=C(C)[C@@H]1CC[C@]2(C(=O)O[C@@H]3O[C@H](CO[C@@H]4O[C@H](CO)[C@@H](O[C@@H]5O[C@@H](C)[C@H](O)[C@@H](O)[C@H]5O)[C@H](O)[C@H]4O)[C@@H](O)[C@H](O)[C@H]3O)CC[C@]3(C)[C@H](CC[C@@H]4[C@@]5(C)CC[C@H](O[C@@H]6OC[C@H](O)[C@H](O)[C@H]6O[C@@H]6O[C@@H](C)[C@H](O)[C@@H](O)[C@H]6O)[C@@](C)(CO)[C@@H]5CC[C@]43C)[C@@H]12", "note": "[Anemoside B4]", "cell viability": 105}
{"smiles": "CN1CCN2c3ncccc3Cc3ccccc3C2C1", "note": "(centres undefined) [Mirtazapine (Remeron, Avanza)]", "cell viability": 96.5}
{"smiles": "NCCCCCN", "note": "[Cadaverine]", "cell viability": 97.7}
{"smiles": "CCN1CCN(Cc2ccc(C(=O)Nc3ccc(C)c(Oc4ccc5c(c4)CC(=O)N5)c3)cc2C(F)(F)F)CC1", "cell viability": 44.8}
{"smiles": "O=C(O)c1cc(C(=O)O)c2c(n1)C(=O)C(=O)c1cc(C(=O)O)[nH]c1-2", "note": "[Pyrroloquinoline Quinone Disodium Salt]", "cell viability": 99.4}
{"smiles": "CC(C)C(=O)Nc1ccc([N+](=O)[O-])c(C(F)(F)F)c1", "note": "[Flutamide (Eulexin)]", "cell viability": 90.1}
{"smiles": "O=C(Cc1ccccc1)Nc1nnc(CCSCCc2nnc(NC(=O)Cc3ccccc3)s2)s1", "cell viability": 78.7}
{"smiles": "CCn1nc(C2CCN(C(=O)CCO)CC2)nc1-c1cnc(N)c(-c2nnc(C(C)(C)C)o2)n1", "cell viability": 34.6}
{"smiles": "OC[C@H]1O[C@@H](Oc2cc(O)cc(/C=C/c3ccc(O[C@@H]4O[C@H](CO)[C@@H](O)[C@H](O)[C@H]4O)cc3O)c2)[C@H](O)[C@@H](O)[C@@H]1O", "note": "[Mulberroside A]", "cell viability": 105}
{"smiles": "O=C(C[S+]([O-])Cc1ccco1)NC/C=C\\COc1cc(CN2CCCCC2)ccn1", "note": "(centres undefined) [Lafutidine]", "cell viability": 108}
{"smiles": "Cn1cc(CNCC2CCN(c3ncc(C(=O)NO)cn3)CC2)c2ccccc21", "cell viability": 2.84}
{"smiles": "NC(=O)c1ccc(I)c([N+](=O)[O-])c1", "note": "[Iniparib (BSI-201)]", "cell viability": 114}
{"smiles": "COc1cc(C=O)ccc1OC(C)=O", "note": "[Acetylvanillin]", "cell viability": 104}
{"smiles": "C=CS(=O)(=O)NC1CCN(C(=O)CNc2cc(I)c(Cl)cc2OC)CC1", "note": "[K-Ras(G12C) inhibitor 9]", "cell viability": 30}
{"smiles": "CN1CCN(C(=O)c2cc3cc(Cl)ccc3[nH]2)CC1", "cell viability": 96.6}
{"smiles": "OC[C@H]1O[C@H](OC[C@H]2O[C@H](O[C@]3(CO)O[C@H](CO)[C@@H](O)[C@@H]3O)[C@H](O)[C@@H](O)[C@@H]2O)[C@H](O)[C@@H](O)[C@H]1O", "note": "[Raffinose]", "cell viability": 98.6}
{"smiles": "Cc1cc(C)nc(O)n1.O=C(Nc1ccc([N+](=O)[O-])cc1)Nc1ccc([N+](=O)[O-])cc1", "note": "[Nicarbazin]", "cell viability": 97.1}
{"smiles": "O=c1cc(-c2ccc(O)c(O)c2)oc2cc(O)c([C@@H]3O[C@H](CO)[C@@H](O)[C@H](O)[C@H]3O)c(O)c12", "note": "[Homoorientin]", "cell viability": 88.7}
{"smiles": "Clc1ccc(C(Cn2ccnc2)OCc2ccc(Sc3ccccc3)cc2)c(Cl)c1", "note": "(centres undefined) [Fenticonazole nitrate]", "cell viability": 69.1}
{"smiles": "O=c1cc(N2CCOCC2)oc2c(-c3ccc4c(c3)OCCO4)csc12", "cell viability": 11.7}
